{
  "source": "PubChem BioAssay AID504834",
  "about": "(National Center for Advancing Translational Sciences (NCATS), 2011)",
  "note": "In all, about 320,000 compounds went through this assay and about 22,000 (6.9%) were called active. Not shown: some 27% with an inconclusive outcome. The call rests on the fitted dose curve; in most records, active means well fitted inhibition curve with a large enough effect; inconclusive means small, poorly fitted or top-dose-only effect, or another doubt; inactive means no such curve, though single readings can be large or run the other way. What follows is part of a selection rich in actives, with near analogues and random picks from the rest. On the % scale 0 is the no-effect control and ±100 the full control effect; potency means the concentration at half of the fitted maximal effect.",
  "data": [
    {"assay": "Primary qHTS for delayed death inhibitors of the malarial parasite plastid, 96 hour incubation", "conditions": "P. falciparum luciferase reporter growth; series mostly up to 28.7 µM; activity change, negative = inhibition: at the top concentration", "summary_of_the_method": "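Two parasite generations (96 h, 37 C, 5% CO2) of compound exposure in infected erythrocytes (0.05% parasitemia, 2% hematocrit). Luciferase-reporter P. falciparum; decreased luminescence indicates inhibited growth, aimed at apicoplast-acting delayed death.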", "values": [
      {"smiles": "Cc1cnc(CN(C)C(=O)CC2C(=O)NCCN2Cc2cccc(F)c2F)[nH]1", "note": "(stereo not given)", "activity change, negative = inhibition": "4.66% (inactive)"},
      {"smiles": "Cc1occc(=O)c1OCc1ccc(F)cc1", "activity change, negative = inhibition": "34.4% (inactive)"},
      {"smiles": "O=C(NC1CCCC1)C1CCN(C(=O)Nc2cccc(Cl)c2)CC1", "activity change, negative = inhibition": "-14.4% (inactive)"},
      {"smiles": "Cc1cc(=O)oc2ccc(OCC(=O)O)cc12", "activity change, negative = inhibition": "73.2% (inactive)"},
      {"smiles": "CC(OC(=O)c1ccccc1NCCO)C(=O)Nc1ccnn1C(C)C", "note": "(stereo not given)", "activity change, negative = inhibition": "9.28% (inactive)"},
      {"smiles": "O=C(Nc1ccc(N2CCCC2=O)cc1)c1cncc(Br)c1", "activity change, negative = inhibition": "1.63% (inactive)"},
      {"smiles": "CCOCCCNC(=O)c1ccc(CS(=O)(=O)c2cccc(C(F)(F)F)c2)o1", "activity change, negative = inhibition": "-15.9% (inactive)"},
      {"smiles": "CCCC1C(=O)N2C(N(C)C)=Nc3ccc(C)cc3N2C1=O", "note": "(stereo not given)", "activity change, negative = inhibition": "12.4% (inactive)"},
      {"smiles": "Cc1ccc(C2SCC(=O)N2c2ccccc2)cc1", "note": "(stereo not given)", "activity change, negative = inhibition": "-21.5% (inactive)"},
      {"smiles": "Cc1cccc(NC(=O)COc2ccccc2C)n1", "Potency": "2.33 µM (active)"},
      {"smiles": "CCN(CC(=O)NCc1cccs1)C(=O)c1cccc(S(=O)(=O)Nc2ccccc2OC)c1", "activity change, negative = inhibition": "15.4% (inactive)"},
      {"smiles": "CSc1ccc(S(=O)(=O)NCC(=O)OCC(=O)NC2(C#N)CCCCC2)cc1[N+](=O)[O-]", "activity change, negative = inhibition": "26.1% (inactive)"},
      {"smiles": "O=C(O)c1ccc(-n2nc(-c3ccccc3)c3ccccc3c2=O)cc1", "activity change, negative = inhibition": "24.2% (inactive)"},
      {"smiles": "CC(=O)Nc1ccc(/C=C/C(=O)c2ccccc2)cc1", "activity change, negative = inhibition": "67.7% (inactive)"},
      {"smiles": "Cc1cc(C)c(-c2csc(NC(=O)CCCc3nc4ccccc4c(=O)[nH]3)n2)c(C)c1", "Potency": "0.329 µM (active)"},
      {"smiles": "CCC1CCCCN1C(=S)Nc1ccc(C(C)=O)cc1", "note": "(stereo not given)", "activity change, negative = inhibition": "22.3% (inactive)"},
      {"smiles": "CC(CC(=O)Nc1ccc(F)cc1F)S(=O)(=O)c1ccc2c(c1)NC(=O)CO2", "note": "(stereo not given)", "Potency": "6.57 µM (active)"},
      {"smiles": "O=C(N/C(=C/c1ccc(Cl)cc1)C(=O)N1CCCCC1)c1ccco1", "activity change, negative = inhibition": "-0.335% (inactive)"},
      {"smiles": "Cc1ccc(S(=O)(=O)N(Cc2cccc([N+](=O)[O-])c2)C(=O)N2CCN(C)CC2)cc1", "activity change, negative = inhibition": "-2.96% (inactive)"},
      {"smiles": "CSc1ncc(Cl)c(C(=O)Nc2cc(C)ccc2C)n1", "activity change, negative = inhibition": "-13% (inactive)"},
      {"smiles": "CCOC(=O)c1c(NC(=O)CSc2nnc(CNc3ccc(C)cc3C)o2)sc(C)c1C", "Potency": "8.28 µM (active)"},
      {"smiles": "CCOC(=O)c1c(NC(=O)CSc2nnc(Cc3csc(N)n3)n2C)sc(C)c1C", "activity change, negative = inhibition": "18.3% (inactive)"},
      {"smiles": "CN(CC(=O)NCC(c1ccccc1)N1CCCC1)S(=O)(=O)c1ccc(Cl)cc1", "note": "(stereo not given)", "Potency": "8.28 µM (active)"},
      {"smiles": "C=CCN(C(=O)Nc1ccc2oc(C)nc2c1)c1ccccc1", "activity change, negative = inhibition": "35.4% (inactive)"},
      {"smiles": "COc1ccccc1NC(=O)Nc1nc(CC(=O)Nc2ccccc2F)cs1", "activity change, negative = inhibition": "-26.7% (inactive)"},
      {"smiles": "CC(C)(CNC(=O)CNC(=O)C1CCCCC1)N1CCOCC1", "activity change, negative = inhibition": "-41.7% (inactive)"},
      {"smiles": "Cc1ccc(-c2noc(CNC(=O)c3ccoc3C)n2)cc1", "activity change, negative = inhibition": "25.7% (inactive)"},
      {"smiles": "Cc1ccccc1N1CCN(CCCOc2ccc3c(C)cc(=O)oc3c2)CC1", "activity change, negative = inhibition": "-94% (inactive)"},
      {"smiles": "Cc1ccc(S(=O)(=O)NNC(=O)Nc2cccc3ccccc23)cc1", "Potency": "1.85 µM (active)"},
      {"smiles": "CN(CC(=O)Nc1cccc(F)c1)C(=O)C1=COCCO1", "activity change, negative = inhibition": "19% (inactive)"}
    ]}
  ]
}
